Measurements taken from PubChem BioAssay (NCI).
Compounds without any hit were thinned out: in the full panel of roughly 83,000, 20% have a hit.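 Growth was measured after 48 h exposure to one concentration of compound in 96-well plates. Values under 10 count as active.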 Unmarked numbers belong to inactive results. Active and inactive are the calls of the source.

Experiments:
Assay in all cases: NCI-60 one-dose screen, 48 h (100 = growth as untreated, 0 = no growth, -100 = all killed)
Settings in all cases: 10 µM unless noted
T-47D breast = tested on: T-47D breast
BT-549 breast = tested on: BT-549 breast
MDA-MB-435 melanoma = tested on: MDA-MB-435 melanoma
SW-620 colon = tested on: SW-620 colon
MCF7 breast = tested on: MCF7 breast
HCC-2998 colon = tested on: HCC-2998 colon
KM12 colon = tested on: KM12 colon
HCT-116 colon = tested on: HCT-116 colon

| SMILES | growth (T-47D breast) | growth (BT-549 breast) | growth (MDA-MB-435 melanoma) | growth (SW-620 colon) | growth (MCF7 breast) [%] | growth (HCC-2998 colon) | growth (KM12 colon) | growth (HCT-116 colon) |
| --- | --- | --- | --- | --- | --- | --- | --- | --- |
| COC(=O)Cc1nc(C#N)c(N(C)C)o1 | 89.6% | 92.6% | 103% | 95.9% | 94.9 | 103% | 94.7% |  |
| CCn1cc(C2=C(c3cn(C)c4ncccc34)C(=O)NC2=O)c2cccnc21 | 29.8% | 32.9% | 65% | 92.4% |  | 91.4% | 46.7% | 70.9% |
| COc1ccc(C(C)=O)cc1S(N)(=O)=O | 105% | 95.6% | 99.3% | 103% |  | 98.3% | 103% | 89% |
| COc1ccc(NC(=O)c2cccc(C3CCc4c(cc(OC)c(OC)c4OC)O3)c2)cc1 (stereo unspecified) | 16% | 25.9% | -10.5% (active) | 29% |  | 50.7% | 18.2% | 14.6% |
| COP(=O)(OC)c1nnn(-c2cccc([N+](=O)[O-])c2)c1C | 99.4% | 105% | 108% | 100% |  | 110% | 105% | 105% |
| CC(C)CN1CC(C(=O)Nc2ccc3c(c2)-c2ccccc2C3)CC1=O (stereo unspecified) | 61.5% [50 µM] | 65% [50 µM] | 90.2% [50 µM] | 93.3% [50 µM] |  | 64.4% [50 µM] | 74% [50 µM] | 64.1% [50 µM] |
| COC(=O)C1=Nc2ccc(F)cc2/C1=C\c1sc(Nc2ccc(O)cc2)nc1O | 62.4% | 35% | 0.954% (active) | 65.9% |  | 79.3% | 49.5% | 64% |
| Cn1cc(-c2nonc2-c2c[nH]c3ccc(F)cc23)c2cc(Br)ccc21 | 14.8% | 65.9% | 51% | 64.5% |  | 40.1% | 29.4% | 35.1% |
| Cc1ccc(O)c(NC(=O)c2ccc(CNc3ccnc(C(F)(F)F)c3)cc2)c1 | 82.3% | 52.3% | 39.6% | 87% |  | 27.7% | 72.3% | 66.4% |
| CCN1C(=O)N(CC)C2C1NN=c1s/c(=C3\C(=O)N(CCc4ccccc4)c4ccccc43)c(=O)n12 (stereo unspecified) | 44.4% | 14.2% | -40.9% (active) | 23.1% |  | 13.2% | 13.9% | 2.18% (active) |
| Cc1cc2oc(=O)cc(CP(=O)(O)O)c2cc1O | 98.8% | 105% | 99.9% | 91.3% | 88.9 | 103% | 102% |  |
| N#Cc1nc2c(S(=O)(=O)c3ccccc3)c(N)n(Cc3cccnc3)c2nc1C#N | 58.6% | 65.4% | 94.9% | 77.7% |  | 104% | 102% | 98.2% |
| COc1ccc2cc(-c3ccc(-c4ccc(C(=N)N)s4)s3)ccc2c1 | -9.45% (active) | 98.6% | 0.918% (active) | -64.3% (active) |  | -58.1% (active) | -14.5% (active) | -29.5% (active) |
| COc1cc(-c2nc(NC(C)=O)sc2-c2ccnc(NCCNS(=O)(=O)c3ccccc3)n2)ccc1Cl | 41.8% | -8.24% (active) | -62.3% (active) | 33.3% |  | 73.2% | 25.6% | 12.2% |
| CCCC(O)Cn1ncc(C(=O)OCC)c1NC(=O)NCc1cccc(F)c1 (stereo unspecified) | 88.2% | 78.5% | 101% | 107% |  | 90.6% | 105% | 71.6% |
| N#CC(C#N)N=Nc1ccc(Cl)cc1Cl | 24.3% | 94.8% | 111% | 87.3% | 73.6 | 109% | 101% |  |

| SMILES | growth (T-47D breast) | growth (BT-549 breast) | growth (MDA-MB-435 melanoma) | growth (SW-620 colon) | growth (MCF7 breast) [%] | growth (HCC-2998 colon) | growth (KM12 colon) | growth (HCT-116 colon) |
| --- | --- | --- | --- | --- | --- | --- | --- | --- |
| NC(=O)c1ccc(NC(=O)c2oc3ccccc3c2-c2cnn(-c3ccccc3)c2)cc1 | 49.8% [50 µM] | 22.2% [50 µM] | 37.7% [50 µM] | 12.8% [50 µM] |  | 28.7% [50 µM] | 34.1% [50 µM] | 9.74% [50 µM] (active) |
| COc1ccc(C2CC(c3ccc(Nc4nc(Nc5ccc(F)cc5)nc(Nc5ccc(F)cc5)n4)cc3)=NN2C(C)=O)cc1 (stereo unspecified) | 69.8% | 96.2% | 92.1% | 101% |  | 37.6% | 95.3% | 93.5% |
| O[C@@H](c1cc(C(F)(F)F)nc2c(C(F)(F)F)cccc12)[C@H]1CCCCN1 | 43.1% | 66.1% | 73.1% | 73.7% |  | 80.5% | 50.1% | 36.1% |
| C=CCOC(=O)C1=C(C)NC(=O)NC1c1c(Cl)n(C)c2ccccc12 (stereo unspecified) | 92.5% | 99.1% | 103% | 98.6% | 94.8 | 104% | 102% |  |
| CCN(CC)c1ccc(N2C(=O)/C(=C/c3cccs3)SC2=S)cc1 | 83% | 102% | 95.4% | 103% |  | 110% | 100% | 95.9% |
| CCCCCCCCCCCCCCCCCCOc1ccccc1CC(=O)OCC[N+]1(C)CCOCC1 | 84.9% | 82.9% | 82.4% | 77.1% |  | 71.8% | 65.8% | 65.6% |
| CCNC(=O)Oc1ccc(/C(=C(/C)Cc2ccc(OC)cc2)c2ccc(OCCN3CCCCCC3)cc2)cc1 | 35.9% | 89.1% | 81.6% | 70.7% |  | 63.3% | 53.9% | 56.3% |
| CCN(CC)c1ccc(/C=C\c2cc(C)c3cc(C)ccc3n2)cc1 | -22.3% (active) | -11.5% (active) | 3.36% (active) | 23.1% |  | 13.6% | 27.1% | 6.6% (active) |
| CCOC(=O)c1c(C)c2c(n1C)CSc1cc(S(=O)(=O)c3ccccc3)c(=O)[nH]c1-2 | 12.3% [100 µM] | 3.95% [100 µM] (active) | 19.3% [100 µM] | 35.9% [100 µM] |  | 20.3% [100 µM] | 16.5% [100 µM] | 11% [100 µM] |
| CC1(C)C2CC=C(/C=N/NC(=O)C3CCC(=O)N3)C1C2 (stereo unspecified) | 107% | 105% | 106% | 104% |  | 119% | 106% | 108% |
| CN1C(=O)N(C)C2C1NC(=S)N2/N=C/C=C/c1ccccc1[N+](=O)[O-] (stereo unspecified) | 22.4% | 68.1% | -61.7% (active) | 22.7% | 18.7 | 60.5% | 26.7% |  |
| COc1ccc(Cc2nnc(Nc3nc4ccccc4s3)s2)cc1 | 113% | 99.6% | 96.8% | 97.8% |  | 103% | 102% | 104% |
| COc1ccc(/C(C)=C(\c2ccc(OCCN3CCCCCC3)cc2)c2ccc(OC(=O)c3ccccc3)cc2)cc1 | 43.4% | 63.6% | 63% | 44.8% |  | 77.5% | 38.4% | 19.4% |
| COc1ccc2c(c1)c(-c1ccc(-c3cn(C)c4ccc(OC)cc34)[nH]1)cn2C | -51.2% (active) | -28.1% (active) | 41.8% | -48.6% (active) |  | -3.55% (active) | 9.21% (active) | 4.08% (active) |
| O=C(/C=C/c1cccc(Cl)c1)c1cccc(OCCCCOc2cccc(C(=O)/C=C/c3cccc(Cl)c3)c2)c1 | 75.8% | 92.6% | 70.9% | 75.1% |  | 85.5% | 70.5% |  |
